From PubChem BioAssay
Compounds with a hit are over-represented: about 2.8% of the library has one in this group of screens.
IDE inh = inhibitors of human insulin-degrading enzyme in cells; P14735; HEK cells, FAbetaB cleavage, fluorescence polarization; inhibition, % at 5.59 µM; actives 0.41% (n = 320,000); AID 434962;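 active = percent inhibition above the average of all tested compounds plus 3 SD, set per screening campaign, cut at about 16% in these data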;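 also: IDE supplied by intact live HEK cells; FP after avidin binding of uncleaved biotin substrate so inhibition keeps polarization high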
SKKanGAS inh = SKKanGAS growth inhibition; S. pyogenes SKKanGAS, kanamycin growth, BacTiter-Glo, 6 h; inhibition, % at 7.5 µM; actives 1.3% (n = 300,000);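 active = mean replicate score, as percent of positive control median, at least 50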;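 also: strain carries kanamycin resistance gene driven by streptokinase promoter and grows in 40 µg/ml kanamycin; loss of luminescence reflects streptokinase promoter inhibition or plain growth inhibition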
IDE cell activ = IDE (human) activation, cell-based. activation, % at 5.96 µM. HEK cells, FAbeta-B cleavage, fluorescence polarization; 0% vehicle, 100% cell-free pure enzyme wells. actives 0.073% (n = 340,000). AID 493087. P14735;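 active = activation above the mean of all tested compounds plus 3 SD, set per screening campaign, cut at about 17% in these data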
Granule exo inh = blocks lytic granule exocytosis; TALL-104 LAMP-1 surface exposure, flow cytometry; cells stimulated with thapsigargin and PMA; inhibition, % at 10 µM; actives 0.66% (n = 360,000); AID 651702;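 active = inhibition above about 55%, limit read from the data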
PP5 primary = PP5 (human) phosphatase inhibition. purified PP5c, OMFP substrate fluorescence. inhibition, % at 6.7 µM. actives 0.18% (n = 320,000). AID 1987;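 active = inhibition above the campaign's mean inhibition across all tested compounds plus 3 SD, cut at about 9.5% in these data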
PP1 inh = counter-screen for PP5 inhibitors: inhibitors of human PP1-alpha | actives 0.9% (n = 320,000) | inhibition, % at 6.7 µM | purified PP1alpha, OMFP fluorescence | P62136;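 active = inhibition above the mean inhibition of all tested compounds plus 3 SD, computed separately for each screening campaign, cut at about 15% in these data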
Granule exo CP1 = blocks lytic granule exocytosis; shares compounds with Granule exo inh; TALL-104 cells, LAMP-1 externalization, flow cytometry; stimulated with PMA plus thapsigargin; inhibition, % at 10 µM; actives 11% (n = 1,500); in the data active = inhibition above about 60%
Numbers stand for hits; i = inactive; nt = no result given.

SMILES	IDE inh	SKKanGAS inh	IDE cell activ	Granule exo inh	PP5 primary	PP1 inh	Granule exo CP1
COc1ccc(N2CCOCC2)c(NC(=O)c2cc3ccccc3o2)c1	i	i	i	74.9	i	i	i
COc1cccc(/C=N/NC(=O)NC2CCCCC2)c1O	i	i	i	i	i	i	nt
C=CCNc1nc(-c2cccc(OC)c2O)nc2ccccc12	i	i	i	i	i	i	nt
CCOc1ccc(S(=O)(=O)n2cc(-c3ccccc3)c(N)n2)cc1	i	i	i	67	i	i	i
CSc1nc(-c2ccc(C)cc2)[nH]c1S(=O)(=O)c1ccccc1	i	i	i	i	i	i	nt
Cc1ccc(-c2csc3ncn(-n4c(C)ccc4C)c(=O)c23)o1	i	i	i	55.6	i	i	i
CCCN(S(=O)(=O)c1ccccc1F)S(=O)(=O)c1ccccc1Br	i	i	i	57	i	i	i
CC(=O)N1c2ccccc2N=C(c2ccc3c(c2)OCO3)C1C(=O)NCc1ccccc1 (stereo not given)	nt	nt	nt	i	nt	nt	nt
CCCCc1ccc(N2C(=NC(=O)C3CCCO3)SC3CS(=O)(=O)CC32)cc1 (stereo not given)	i	i	i	i	i	i	nt
Cc1ccc2c3c(cccc13)-c1ccccc1C2=O	i	i	i	97	i	i	77
Cc1ccccc1NC(=O)c1nc(S(C)(=O)=O)ncc1Cl	i	i	i	79	i	i	i
Cc1ccc(-c2cc(C(=O)Nc3cccc(S(=O)(=O)N(C)C)c3)c3ccccc3n2)o1	i	i	i	66	i	i	i
O=C1NC[C@H](CCCCN2C[C@H](Cc3ccc(O)cc3)N(CCc3ccccc3)C(=O)C2=O)N(CC2CCCCC2)C1=O	nt	nt	nt	i	nt	nt	nt
c1ccc(-c2nc(NC3CCCC3)c3ccccc3n2)cc1	i	i	i	57	i	i	i
O=C(O)c1cccnc1SC1CC(=O)N(c2cccc(C(F)(F)F)c2)C1=O (stereo not given)	i	i	i	i	i	i	nt
COc1ccc(N(CC(=O)NCc2ccccc2OC)S(=O)(=O)c2ccccc2)cc1	i	i	i	75.1	i	i	i
COc1ccc(C(C)(C)C)cc1NS(=O)(=O)c1cccc2cccnc12	nt	i	i	59	nt	nt	i
CC(C)NC(=O)N(C)C[C@H]1Oc2c(NC(=O)Nc3ccc(C(F)(F)F)cc3)cccc2C(=O)N([C@H](C)CO)C[C@@H]1C	i	nt	i	60.0	nt	nt	i
COc1ccc(O)cc1CN1CCN(c2ncc(Cc3ccccc3)cn2)CC1	nt	nt	nt	i	nt	nt	nt
CCOc1ccccc1N1CC(C(=O)N(C)Cc2cccnc2)CC1=O (stereo not given)	i	i	i	i	i	i	nt
CC(CC(=O)Nc1ncc([N+](=O)[O-])s1)c1ccccc1 (stereo not given)	i	nt	i	59	i	i	i
CCc1cc2ccccc2nc1SCC(=O)NC1CCCC1	i	i	i	79.4	i	i	i
O=C(NC(c1ccc2c(c1)OCO2)c1ccccn1)C1CCN(CCOc2ccccc2)CC1 (stereo not given)	nt	nt	nt	i	nt	nt	nt
COc1ccc(OC)c(NC(=O)C2(C)CCN2C(=O)C2(c3ccccc3)CCCC2)c1 (stereo not given)	nt	nt	nt	i	nt	nt	nt
O=C(NCCCN1CCCC1=O)C1CCN(S(=O)(=O)c2cc(C(F)(F)F)ccc2Cl)CC1	i	nt	i	90	i	i	i
SMILES	IDE inh	SKKanGAS inh	IDE cell activ	Granule exo inh	PP5 primary	PP1 inh	Granule exo CP1
CC1=NN(c2ccccc2)C(=O)/C1=C/c1cccs1	i	i	i	i	i	i	nt
COc1cc(/C=C2\SC(=S)N(NC(=O)c3ccccc3OC)C2=O)ccc1O	nt	i	i	i	nt	nt	nt
Cc1ccc(SC[C@H](c2ccccc2)N2CCN(CCc3ccccc3)CCC2=O)cc1	i	i	i	59	i	i	i
CC1(C(=O)NCc2cccnc2)CCN1C(=O)Cc1cccs1 (stereo not given)	nt	nt	nt	i	nt	nt	nt
O=C(c1ccc(Cl)c(Cl)c1)N1CCN(c2ccccn2)CC1	nt	i	i	i	nt	nt	nt
CCCCN1C(=O)C(CC(=O)NCCc2ccccn2)CC(C(=O)N2CCCCCC2)=C1C (stereo not given)	nt	nt	nt	i	nt	nt	nt
O=C(Nc1ccc(F)cc1)c1nc(S(=O)(=O)Cc2ccccc2)ncc1Cl	i	i	i	78	i	i	65
COc1ccc2oc(=N)c(-c3nnc4n3CCCCC4)cc2c1	i	i	i	56	i	i	i
COc1cc(/C=C(/C#N)C(=O)Nc2ccc(Cl)cc2)ccc1Oc1nc(Cl)ncc1F	i	i	i	i	i	i	nt
COc1ccc(CN2CCc3c([nH]c4ccccc34)C2)c(OC)c1C	i	i	i	56	i	i	i
O=C(O)C1=C[C@H](c2ccccc2)C[C@H](OCCCCO)O1	i	i	i	57.7	i	i	i
O=C(C#Cc1ccccc1)Nc1cccc(F)c1	i	i	i	i	i	i	nt
NC(Cc1ccc(Cl)cc1)c1csc(Nc2ccc(C(=O)c3ccccc3)cc2)n1 (stereo not given)	nt	nt	nt	58	nt	nt	i
COc1cc(CNCCc2ccccc2)cc(Cl)c1OCc1ccccc1	i	i	i	99	i	i	i
COc1ccccc1NC(=O)c1ccccc1Oc1ccccc1	i	i	i	68	i	i	i
C(=C\c1ccco1)/c1ccc2ccccc2n1	i	i	nt	59	i	i	i
C#CCOCCOCCOCCNc1nc(N2CCN(C(=O)CCCCCCCCCCNC(=O)[C@H](CCCCN)n3cc(CCO)nn3)CC2)nc(N2CCN(C(=O)CCCCCCCCCCNC(=O)[C@@H]([C@H](C)O)n3cc(C)nn3)CC2)n1	i	nt	i	i	i	i	nt
CN(Cc1ccccc1OCCO)CC1CCCN(CCc2ccc(Cl)cc2)C1 (stereo not given)	i	i	i	58	i	i	i
Cc1cc(C)c(S(=O)(=O)NNC(=O)C2CCN(Cc3ccccc3)CC2)c(C)c1	i	i	i	i	i	i	nt
Nc1nc(-c2ccc(NC(=O)c3ccco3)cc2)cs1	i	i	i	i	i	i	nt
Cc1ccc(C(CNS(=O)(=O)c2cc(F)ccc2F)N2CCN(C)CC2)cc1 (stereo not given)	nt	i	i	i	nt	nt	nt
O=C(Nc1ccc(NC(=S)NC(=O)c2ccco2)cc1)c1ccccc1	i	i	i	i	i	i	nt
CC(=O)N1c2ccc(S(=O)(=O)N(C)c3cc(C)ccc3C)cc2CC1C (stereo not given)	i	i	i	i	i	i	nt
CCOC(=O)c1cnc2ccc(OCC)cc2c1N(C)Cc1ccccc1	i	i	i	102	i	i	79
Cc1cncn1CCc1nc2c3ccccc3nc(SCC(=O)Nc3cccc(Cl)c3)n2n1	i	i	i	68	i	i	81
CCCN1CCc2c(sc(NC(=O)c3ccc(S(=O)(=O)N(C)c4ccccc4)cc3)c2C(=O)NC)C1	i	i	i	i	i	i	nt
CC1(C(=O)OCC(=O)Nc2nc(-c3ccc(F)c(F)c3)cs2)CC1(Cl)Cl (stereo not given)	i	71	i	92	i	i	101
c1ccc(C(NCCNC(c2ccccc2)c2ccccc2)c2ccccc2)cc1	i	104.6	i	80.2	i	i	i
CC1=NCCN1CCNC(=O)Nc1ccc(C(C)(C)C)cc1	i	i	nt	i	i	i	nt
CC1CC(=O)c2cnc(N3CCOCC3)nc2C1 (stereo not given)	i	i	i	100	i	i	i
